Assay [1] can be described thus: qHTS assay to identify small molecule antagonists of the estrogen related receptor (ERR) signaling pathway from Tox21 library - cell viability counter screen (AID 1224834). Also: nearly all actives have a fitted effect of over 30% in size. An outline of the steps: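 Cytotoxicity of test substances is gauged in the same ERR cells used for the antagonist screen, after 17.5 h of compound treatment at 37 C, by CellTiter-Fluor fluorescence measured after 30 min.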
(In general: qHTS replaces the single test concentration by a dilution series.)

For assay [2], the target named is Luciferin 4-monooxygenase (Photinus pyralis) (UniProt P08659). In words: qHTS assay to identify small molecule inhibitors of firefly luciferase (AID 1224835). Also: nearly all actives have a fitted effect of over 25% in size. Also: potency is read from the fitted curve at half-maximal effect. The essentials:
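Quantitative HTS format; KM concentrations of both substrates. Purified P. pyralis FLuc activity quantified from luminescence images.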

Assay [3] in a line: qHTS assay to identify small molecule agonists of the constitutive androstane receptor (CAR) signaling pathway - cell viability counter screen (AID 1224836). Also: nearly all actives have a fitted effect of over 45% in size. The essentials:
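HepG2-CYP2B6-hCAR, 2500 cells/well, 4 h pre-incubation; cpd 15 conc + PK11195 0.75 uM final; 23 h, 37 C/5% CO2; CellTiter-Fluor, fluorescence.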

Assay [4] in a line: qHTS assay to identify small molecule antagonists of the constitutive androstane receptor (CAR) signaling pathway - cell viability counter screen (AID 1224837). Also: nearly all actives have a fitted effect of over 45% in size. An outline of the steps: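 Multiplexed cytotoxicity read-out for the CAR antagonist screen: double-stable HepG2-CYP2B6-hCAR cells co-treated with 50 nM CITCO (final) and compound over 15 concentrations, incubated 23 hr, then assessed by CellTiter-Fluor fluorescence.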

In assay [5] the target is Nuclear receptor subfamily 1 group I member 3 (Homo sapiens) (UniProt Q14994). In words: qHTS assay to identify small molecule antagonists of the constitutive androstane receptor (CAR) signaling pathway (AID 1224838). Also: nearly all actives have a fitted effect of over 40% in size. The essentials: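 Compounds were titrated across 15 concentrations onto HepG2 cells double-stably expressing hCAR and a CYP2B6-2.2kb reporter, together with 50 nM CITCO (final). After 24 h at 37 C, luciferase activity was measured by luminescence.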
Chain of Nuclear receptor subfamily 1 group I member 3 (Homo sapiens) (Q14994 whole entry, looked up): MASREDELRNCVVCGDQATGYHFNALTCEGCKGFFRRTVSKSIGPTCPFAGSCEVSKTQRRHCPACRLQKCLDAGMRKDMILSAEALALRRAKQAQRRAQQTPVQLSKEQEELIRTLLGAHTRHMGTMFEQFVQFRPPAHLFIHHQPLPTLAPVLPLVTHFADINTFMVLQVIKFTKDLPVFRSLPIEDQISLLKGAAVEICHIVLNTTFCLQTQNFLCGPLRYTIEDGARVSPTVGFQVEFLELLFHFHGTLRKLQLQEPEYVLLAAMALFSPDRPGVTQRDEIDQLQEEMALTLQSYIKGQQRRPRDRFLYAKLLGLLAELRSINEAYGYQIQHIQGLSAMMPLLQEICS

The target is the same in assay [6]. Kind of assay: qHTS assay to identify small molecule agonists of the constitutive androstane receptor (CAR) signaling pathway (AID 1224839). Also: nearly all actives have a fitted effect of over 15% in size. Also: potency is read from the fitted curve at half-maximal effect. The essentials: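 HepG2-CYP2B6-hCAR cells, 2500/well, 4 h pre-incubation; compounds 15 conc.; PK11195 0.75 uM final; 24 h, 37 C/5% CO2; ONE-Glo luciferase read.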
A short description of assay [7]: qHTS assay to identify small molecule antagonists of the estrogen related receptor signaling pathway with the pleiotropic PPARgamma coactivator (PGC) from Tox21 10K library - cell viability counter screen (AID 1224840; active = well fitted cell-killing curve with a large enough effect in the repeat runs, not every such curve was filed as active; also: nearly all actives have a fitted effect of over 40% in size). An outline of the steps:
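Step one, plate 2,000 PGC/ERR cells per well; step two, incubate 6 h at 37 C/5% CO2; step three, pin-transfer compounds; step four, incubate 17.5 h; step five, add CellTiter-Fluor and read fluorescence after 30 min.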

Assay [8] is described as follows: qHTS assay to identify small molecule antagonists of the estrogen related receptor signaling pathway with the pleiotropic PPARgamma coactivator (PGC) from Tox21 10K library (AID 1224841; call rule not given here; also: actives are mostly falling curves and most rising ones were filed inactive; nearly all actives have a fitted effect of over 50% in size). The essentials:
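Antagonism in this quantitative HTS is taken from loss of luciferase signal in PGC/ERR cells. Cells (2,000/well) are treated with compounds in DMSO after a 6 h settling period and read by One-Glo luminescence after 18 h.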

Assay [9] in a line: qHTS assay to identify small molecule agonists of the estrogen related receptor signaling pathway with the pleiotropic PPARgamma coactivator (PGC) from Tox21 10K library (AID 1224842). Also: nearly all actives have a fitted effect of over 15% in size. The essentials:
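PGC/ERR reporter cells (NTP line) were seeded 2,000 per well, rested 6 h at 37 C/5% CO2, then pin-dosed with compounds in DMSO for 18 h at 37 C; luciferase read by One-Glo luminescence after 30 min at room temperature.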

The target in assay [10] is Thyrotropin receptor (Homo sapiens) (UniProt P16473). In words: qHTS assay to identify small molecule agonists of the thyroid stimulating hormone receptor (TSHR) signaling pathway (AID 1224843; calls by dose curve; also: nearly all actives have a fitted effect of over 45% in size). An outline of the steps: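 Cell line HEK293 with TSHR; density 800/well. Exposure 30 min RT. Readout HTRF cAMP (cAMP-d2/anti-cAMP-cryptate), 1 h RT before reading.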
Chain of Thyrotropin receptor (Homo sapiens) (P16473 whole entry, looked up): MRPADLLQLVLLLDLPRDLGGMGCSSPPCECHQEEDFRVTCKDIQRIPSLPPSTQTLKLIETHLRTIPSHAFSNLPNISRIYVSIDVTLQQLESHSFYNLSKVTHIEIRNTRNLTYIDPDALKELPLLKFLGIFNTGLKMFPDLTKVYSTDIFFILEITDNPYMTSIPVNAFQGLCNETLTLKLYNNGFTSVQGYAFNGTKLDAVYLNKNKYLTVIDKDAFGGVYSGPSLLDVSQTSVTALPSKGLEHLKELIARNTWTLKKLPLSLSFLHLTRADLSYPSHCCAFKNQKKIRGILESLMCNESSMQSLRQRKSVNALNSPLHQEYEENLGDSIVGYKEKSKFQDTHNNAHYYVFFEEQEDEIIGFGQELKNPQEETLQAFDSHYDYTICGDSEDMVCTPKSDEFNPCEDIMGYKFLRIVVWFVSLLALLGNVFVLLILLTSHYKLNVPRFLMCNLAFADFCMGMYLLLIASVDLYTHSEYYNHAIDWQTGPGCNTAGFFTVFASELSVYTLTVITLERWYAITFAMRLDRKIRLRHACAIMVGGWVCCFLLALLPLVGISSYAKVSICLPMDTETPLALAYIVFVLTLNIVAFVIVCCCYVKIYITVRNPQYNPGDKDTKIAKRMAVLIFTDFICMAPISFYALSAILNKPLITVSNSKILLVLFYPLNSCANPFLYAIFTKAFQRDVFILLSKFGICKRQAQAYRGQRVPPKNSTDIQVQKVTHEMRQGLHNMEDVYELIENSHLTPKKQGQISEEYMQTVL
Assay [11] can be described thus: qHTS assay to identify small molecule agonists of the hypoxia (HIF-1) signaling pathway - cell viability counter screen (AID 1224844; calls by dose curve; also: nearly all actives have a fitted effect of over 50% in size). The essentials:
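Tox21 10K compounds were added to HRE-bla ME-180 cells (0.5% dialyzed FBS) and incubated 17 hrs at 37C; ATP-based CellTiter-Glo luminescence then reported cell viability in the same wells.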

A short description of assay [12]: qHTS assay to identify small molecule agonists of the hypoxia (HIF-1) signaling pathway (AID 1224846; active = well fitted activation curve with a large enough effect in the signal ratio in the repeat runs, not every such curve was filed as active; the % refers to the signal ratio). An outline of the steps: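 Steps: seed ME-180 HRE-bla cells (2,000/well, 0.5% dialyzed FBS); incubate 5 hrs at 37C; pin-transfer compounds or DMSO; incubate 17 hrs; add LiveBLAzer B/G substrate CCF4-AM; measure reporter activation by FRET.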
Assay [13] in a line: qHTS assay to identify small molecule agonists of H2AX - cell viability counter screen (AID 1224847; calls by dose curve; also: top concentration of the series differs between compounds; nearly all actives have a fitted effect of over 30% in size). The essentials:
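Cells plated first: CHO-K1, 1000 per well in 10% FBS medium, incubated overnight at 37C. Then 15-point compound titration added (final DMSO 0.76%) for 3 hr. Finally CellTiter-Glo added and luminescence read.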

Assay [14] is described as follows: qHTS assay to identify small molecule antagonists of the estrogen related receptor (ERR) signaling pathway from Tox21 library (AID 1224848). Also: nearly all actives have a fitted effect of over 50% in size. The essentials:
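Screening used an ERR reporter line supplied by NTP, exposed for 18 h at 37 C to library compounds delivered in DMSO. Signal was luciferase luminescence developed with ONE-Glo at room temperature for 30 min.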

Assay [15] can be described thus: qHTS assay to identify small molecule agonists of the estrogen related receptor (ERR) signaling pathway from Tox21 library (AID 1224849; calls by dose curve; also: nearly all actives have a fitted effect of over 15% in size). The note with it: ERR reporter cell line, ONE-Glo luciferase, 18 h; at 92.4 µM (top of the series) unless noted. An outline of the steps:
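Agonist signal is luciferase luminescence from an ERR reporter cell line treated 18 h at 37 C with DMSO-dissolved compounds, read 30 min after ONE-Glo addition at room temperature.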

The nature of assay [16]: qHTS RealTime-Glo MT Cell Viability Assay in HepG2 cells - 24 hour (AID 1224867). Also: nearly all actives have a fitted effect of over 50% in size. An outline of the steps: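 HepG2 cells (600/well) were dispensed with RealTime-Glo reagents, incubated 5 h at 37 °C, then treated with compounds in DMSO for up to 40 h. Nonlytic NanoLuc luminescence reflecting viable cells was read at each stated time point.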
Assay [17] can be described thus: qHTS RealTime-Glo MT Cell Viability Assay in HEK293 cells - 32 hour (AID 1224868). The essentials: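 HEK293 cells seeded with NanoLuc/prosubstrate reagent, rested 5 h at 37 C, then dosed and kept at 37 C up to 40 h. Nonlytic real-time luminescence from viable cells read at 0, 8, 16, 24, 32 and 40 h.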
Assay [18] in a line: A CellTox Green Cytotoxicity Assay to monitor cytotoxicity in HEK293 cells - 0 hour (AID 1224869). Also: nearly all actives have a fitted effect of over 50% in size. An outline of the steps: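 Cytotoxicity was tracked continuously in HEK293 cells by a DNA-binding dye excluded from viable cells. Compounds were transferred in DMSO 5 h after seeding; fluorescence was recorded at intervals up to 40 h.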
A short description of assay [19]: qHTS RealTime-Glo MT Cell Viability Assay in HepG2 cells - 40 hour (AID 1224870). Also: nearly all actives have a fitted effect of over 50% in size. An outline of the steps:
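HepG2 cells mixed with RealTime-Glo MT reagents (NanoLuc plus cell-permeant prosubstrate) were seeded at 600 cells/well, incubated 5 h at 37 C/5% CO2, then pinned with compounds in DMSO; nonlytic luminescence tracked viability during 40 h treatment.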

Assay [20] can be described thus: qHTS assay to identify small molecule agonists of H2AX (AID 1224845; active = well fitted activation curve with a large enough effect in the signal ratio in the repeat runs, not every such curve was filed as active; the % refers to the signal ratio). An outline of the steps: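 Wild-type CHO-K1 cells plated overnight, then exposed 3 hr at 37C to compounds at 15 concentrations (0.76% DMSO). Lysed, then HTRF anti-pH2AX(S139)-cryptate/anti-H2AX-d2 detection after 24 hr at room temperature; emissions 665 and 620 nm.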

Our source for the Potency, outcome and activity change, positive = activation values is PubChem BioAssay (Tox21).

Values without a mark were called inactive. Records with an inconclusive call do not appear. Calls of active or inactive are those of the source. Unless noted, calls follow the shape of the dose curve; as a rule, active = well fitted curve in the direction sought with a large enough effect in the repeat runs; inconclusive = weak or mixed curves; inactive = no such curve, though single readings can be large; an effect the other way counts as inactive or inconclusive.
% is scaled to controls: 0 for no effect and ±100 for the full control effect.

Chain of Luciferin 4-monooxygenase (Photinus pyralis) (P08659 whole entry, looked up): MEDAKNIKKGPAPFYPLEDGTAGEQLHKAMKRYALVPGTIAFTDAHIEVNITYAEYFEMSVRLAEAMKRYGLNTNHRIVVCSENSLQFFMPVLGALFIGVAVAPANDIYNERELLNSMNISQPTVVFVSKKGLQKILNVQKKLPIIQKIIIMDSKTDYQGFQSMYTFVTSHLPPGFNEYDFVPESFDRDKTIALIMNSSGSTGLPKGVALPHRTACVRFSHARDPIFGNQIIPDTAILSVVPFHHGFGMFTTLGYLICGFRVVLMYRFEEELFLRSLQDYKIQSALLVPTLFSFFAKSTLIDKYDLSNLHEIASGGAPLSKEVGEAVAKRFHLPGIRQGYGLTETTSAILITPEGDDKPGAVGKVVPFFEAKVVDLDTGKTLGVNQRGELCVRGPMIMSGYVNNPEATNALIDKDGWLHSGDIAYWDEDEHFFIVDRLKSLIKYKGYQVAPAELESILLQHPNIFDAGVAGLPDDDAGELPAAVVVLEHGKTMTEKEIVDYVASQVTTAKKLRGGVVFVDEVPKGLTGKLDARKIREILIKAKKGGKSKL

Consider `C=CC(=C)CCCC(C)(C)OC(C)=O`, for which the Potency result in assay [1], in [2], in assay [3], in assay [4], in [5] and in assay [6] was “inactive” throughout. Moreover, the Potency entry in assay [7], in assay [8], in assay [9], in assay [10], in assay [11] and in assay [13] was “inactive” in each case. Moreover, the Potency entry in [14], in [16], in assay [17], in assay [18] and in [19] was “inactive” each time. The molecule was classed as inactive in assay [12]. The activity change, positive = activation in assay [15] was -5.77%.
Take `CC1(C)O[C@@H]2C[C@H]3[C@@H]4CCC5=CC(=O)C=C[C@]5(C)[C@H]4[C@@H](O)C[C@]3(C)[C@]2(C(=O)CO)O1`: the Potency entry in [1], in [2], in [3], in assay [4], in assay [5] and in [6] was “inactive” each time. Moreover, the Potency entry in assay [7], in assay [8], in assay [9], in [10], in assay [11] and in [20] was “inactive” each time. Also, the Potency result in [14], in [16], in assay [17], in [18] and in assay [19] was “inactive” in each case. In [12], the call was inactive. The activity change, positive = activation in assay [15] is -2.7% [at 42.5 µM].
For `Nc1ccc(S(=O)(=O)O)cc1`, the Potency entry in assay [1], in assay [2], in assay [3], in assay [4], in assay [5] and in [6] was “inactive” in each case. Moreover, the Potency result in assay [7], in assay [8], in [9], in assay [13], in assay [14] and in assay [16] was “inactive” throughout. Besides, the Potency entry in assay [17], in assay [18] and in [19] was “inactive” throughout. Also, the call in assay [12] was inactive. Besides, in [15], the activity change, positive = activation is 2.73%.
For `O=C(NCCCN1CCOCC1)c1ccc(Cl)cc1`, the Potency result in [1], in assay [2], in [3], in assay [4], in assay [5] and in assay [6] was “inactive” each time. The Potency entry in assay [7], in assay [8], in [9], in [10], in [11] and in assay [20] was “inactive” each time. Moreover, the Potency entry in assay [13], in assay [14], in assay [16], in assay [17] and in assay [19] was “inactive” in each case. Also, the molecule was classed as inactive in assay [12]. For the same molecule, the activity change, positive = activation in [15] is 11.6% [at 42.5 µM].
As for `COC(OC)(C(=O)c1ccccc1)c1ccccc1`, the Potency result in assay [1], in [2], in assay [3], in [4], in assay [5] and in [7] was “inactive” throughout. For the same molecule, the Potency result in assay [8], in assay [9], in assay [10], in assay [20], in assay [14] and in assay [17] was “inactive” throughout. Further, the Potency result in [18] and in assay [19] was “inactive” throughout. In addition, the Potency in assay [6] was 15.3 µM (active). In addition, in [12], the molecule was called inactive. Further, the activity change, positive = activation in assay [15] was -3.37%.
Take `CC1CC(O)CC(C)(C)C1` (stereo not drawn): the Potency result in assay [1], in assay [2], in [3], in assay [4], in assay [5] and in [6] was “inactive” throughout. Moreover, the Potency entry in [7], in [8], in assay [9], in assay [10], in assay [11] and in assay [20] was “inactive” throughout. For the same molecule, the Potency result in assay [13], in [14], in assay [16], in assay [17] and in assay [19] was “inactive” throughout. Also, in assay [12], the outcome was inactive. In addition, in assay [15], the activity change, positive = activation was -6.05%.
Take `O=C(O)c1ccccc1NCCc1ccccc1`: the Potency entry in [1], in [3], in [4], in assay [5], in [7] and in [8] was “inactive” each time. Besides, the Potency entry in assay [10], in assay [11], in assay [20], in [13], in assay [14] and in assay [16] was “inactive” each time. In addition, the Potency result in assay [17], in assay [18] and in assay [19] was “inactive” each time. Further, the values for the Potency in assay [2] and in [6] were 27.5 µM (active) and 26.6 µM (active), respectively. In addition, in assay [12], the call was inactive.
